The values that follow come from publication PMC6919601, “Identification of Plasmodium dipeptidyl aminopeptidase allosteric inhibitors by high throughput screening” (PLoS ONE, 2019).

SMILES strings stand for the structures. Hit rate of the full screen: of about 110,000 compounds, about 230 (0.21%) showed an effect of 50% or more. The sample as a whole holds a higher share of strong results than the screen did.
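Note: 30 min substrate incubation versus DMSO and 10 µM JCP410 controls.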

The target of the assay is DPAP1 (Plasmodium falciparum, UniProt Q8IIJ9). The experiment in a line: primary screen, percent inhibition; read by cleavage of a fluorogenic dipeptide substrate; higher = more effect of the substance. Also on record: species or system P. falciparum D10 trophozoite lysates; single well.
DPAP1, sequence (Q8IIJ9 whole entry, looked up): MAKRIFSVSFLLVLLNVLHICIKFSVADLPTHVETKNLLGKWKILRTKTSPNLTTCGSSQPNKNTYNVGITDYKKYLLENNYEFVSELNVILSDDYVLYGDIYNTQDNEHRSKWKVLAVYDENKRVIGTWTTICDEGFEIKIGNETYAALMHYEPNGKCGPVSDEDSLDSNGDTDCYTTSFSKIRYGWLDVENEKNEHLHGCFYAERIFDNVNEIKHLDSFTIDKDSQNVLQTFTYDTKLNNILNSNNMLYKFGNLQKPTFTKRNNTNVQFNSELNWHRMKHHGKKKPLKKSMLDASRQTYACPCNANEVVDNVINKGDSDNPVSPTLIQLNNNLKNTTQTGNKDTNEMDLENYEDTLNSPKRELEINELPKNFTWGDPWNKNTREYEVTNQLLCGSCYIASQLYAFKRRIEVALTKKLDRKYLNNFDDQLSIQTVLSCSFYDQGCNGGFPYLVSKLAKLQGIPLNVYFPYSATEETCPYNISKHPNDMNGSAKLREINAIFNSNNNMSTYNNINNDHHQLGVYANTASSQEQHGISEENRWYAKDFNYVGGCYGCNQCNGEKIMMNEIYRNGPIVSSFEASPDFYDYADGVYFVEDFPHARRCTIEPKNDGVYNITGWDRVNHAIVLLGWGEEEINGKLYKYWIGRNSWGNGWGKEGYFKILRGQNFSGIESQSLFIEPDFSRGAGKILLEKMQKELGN
As to `CCOc1cc(CN2CCN(C)CC2)ccc1O`, the “% Inhibition @ 10 uM” value is listed as 2.33%.
To `N#Cc1c(S)nc2c(c1-c1ccncc1)CCCC2` belongs 30.8%.
To `CCOc1cc(C2c3c(oc4ccccc4c3=O)C(=O)N2c2nc(C)c(C(=O)OC)s2)ccc1O` (stereo not shown) belongs 69.6%; to `COc1cccc(CN2CCN(Cc3ccc(OC)c(OC)c3OC)CC2)c1`, -6.74%.
The value for `CC(C)Cc1c(C#N)c(N)nc2sc(C#N)c(N)c12` was 5.2%.
Take `N#Cc1c(C(F)(F)F)cc(-c2cccs2)nc1SCC(=O)N1CCCCC1`: the “% Inhibition @ 10 uM” value is recorded as 87%.
To `CCCNC(=O)c1cc2n(n1)C(C(F)(F)F)CC(c1ccc(Br)cc1)N2` (stereo not shown) belongs -0.67%; to `COCCNc1nc2c(S(=O)(=O)c3ccccc3)nnn2c2ccsc12`, -0.256%; to `CN1CCN(S(=O)(=O)c2ccccc2)CC1`, -0.127%.
Consider `O=c1c2c3c(sc2[nH]c(=S)n1Cc1ccccc1)CCCC3`, for which the “% Inhibition @ 10 uM” value is 3.06%.
To `CCc1nnc(NC(=O)CSc2nc(-c3cccs3)cc(C(F)(F)F)c2C#N)s1` belongs 9.42%.
`CN1CCc2c(c(S)sc(=N)c2C#N)C1`: the “% Inhibition @ 10 uM” value is recorded as 5.59%.
For the molecule `Cc1cc(Br)ccc1OCC(=O)O/N=C(\N)c1cccnc1`, the “% Inhibition @ 10 uM” value is on record as -6.94%.
The value for `COc1ccc(C2=NN(CCc3ccccn3)C(=O)C2)cc1` was -4.06%; that for `N#CC1=C2SCN(C3CCCC3)CN2C(=O)CC1c1ccc(Cl)cc1` (stereo not shown) was 55.3%; that for `CC(=O)ON1C(=O)C2C3c4ccccc4C(c4ccccc43)C2C1=O` (stereo not shown) was 38.9%.
The value for `Cc1ccc(-c2nn3c(CC#N)nnc3c3ccccc23)cc1` was 6.38%; that for `CCOC(=O)/C(C#N)=C/c1c(Oc2ccccc2OC)nc2ccccn2c1=O` was -5.1%.
The value for `CCS(=O)CCSc1nc(-c2cccs2)cc(-c2ccccc2)c1C#N` (stereo not shown) was 7.76%.
Consider `Cn1cnc(S(=O)(=O)Nc2nnc(S)s2)c1`, for which the “% Inhibition @ 10 uM” value is 95.5%.
To `O=C(CCCC(=O)c1ccccc1)NC(c1ccccc1)c1ccccc1` belongs -1.46%.
`N#Cc1c(-c2ccc3c(c2)OCO3)cc(-c2ccccc2)nc1S`: the “% Inhibition @ 10 uM” value is listed as 11.7%.
On to `CCOC(=O)c1c(-c2ccc(F)cc2)csc1NC(=O)c1c(-c2ccccc2)noc1C`, for which the “% Inhibition @ 10 uM” value was 0.64%.
The value for `Cc1oc(-c2ccc3c(c2)OCCO3)cc1C(=O)NCC(=O)O` was -1.69%; that for `CCOc1ccc(C(=O)CCN(C)C)cc1` was -1.25%; that for `CCC(=O)Nc1ccc(Oc2ccc(NC(=O)CC)c(NC(=O)CC)c2)cc1` was 8.21%.
As for `COc1ccccc1N1C(=O)CC(N2CCN(C)CC2)C1=O` (stereo not shown), the “% Inhibition @ 10 uM” value is given as -6.08%.
The value for `c1ccc(Cc2c[nH]c3ccccc23)cc1` was 0.736%; that for `S=c1[nH]c(=S)c2c3c(sc2[nH]1)CCC3` was 85.2%.
In the case of `CCOC(=O)C1=C(CN2CCC3(CC2)OCCO3)NC(=O)NC1c1cccc(OC)c1OC` (stereo not shown), the “% Inhibition @ 10 uM” value stood at 93%.
`O=C(Nc1cnc2ccccc2c1O)N1CCC(Cc2ccccc2)CC1`: the “% Inhibition @ 10 uM” value is 5.43%.
For `CC(Oc1cccc(Cl)c1)C(=O)Nc1sc2c(c1C(N)=O)CCCCC2` (stereo not shown), the “% Inhibition @ 10 uM” value was determined as 61.2%.
Regarding `CC(C)Cc1c(C#N)c(SCC(N)=O)nc2c1CCCC2`, the “% Inhibition @ 10 uM” value stood at 9.71%.
For the molecule `CCCCC(=O)Nc1c(-c2ccccc2)nc2ccccn12`, the “% Inhibition @ 10 uM” value is reported as -3.19%.
To `CCCN(C(=O)c1ccco1)c1nc(-c2cccc(Cl)c2)cs1` belongs 11.9%; to `CCCCNC(=O)c1cnn2c(C(F)F)cc(-c3ccccc3)nc12`, 4.08%; to `COc1ccc(OC)c(CCNC(=O)c2noc3c2COc2ccccc2-3)c1`, 59.5%.
`N#Cc1sc2nc(-c3cccs3)cc(C(F)(F)F)c2c1N`: the “% Inhibition @ 10 uM” value was determined as -2.32%.
Regarding `CC(C)Oc1ccccc1/C=C1\SC(=N)N(c2nccs2)C1=O`, the “% Inhibition @ 10 uM” value is 50.1%.
As to `CCCCN(C)C(=O)C1c2ccccc2C(=O)N(CCOC)C1c1c[nH]c2ccccc12` (stereo not shown), the “% Inhibition @ 10 uM” value is 5.62%.
To `CCOc1ccc(C2c3c(oc4ccccc4c3=O)C(=O)N2c2nc(C)c(C(=O)OC)s2)cc1` (stereo not shown) belongs 70.8%; to `CCCOc1ccc(CN(C(=O)c2nc(SC)ncc2Cl)C2CCS(=O)(=O)C2)cc1` (stereo not shown), -4.64%; to `O=C(CCc1nnc2n(CCc3ccccc3)c(=O)c3ccccc3n12)N1CCOCC1`, 0.981%.
On to `Cc1nn(C)cc1CN(C)C(=O)c1cc2nc(-c3ccccc3)cc(C(F)(F)F)n2n1`, for which the “% Inhibition @ 10 uM” value is 4.59%.
Consider `c1ccc(-c2csc(NCc3ccco3)n2)cc1`, for which the “% Inhibition @ 10 uM” value is listed as -0.178%.
As for `CCSc1nc(N)c(C#N)c(CC)c1C#N`, the “% Inhibition @ 10 uM” value was 23.3%.
The value for `COC(=O)/C(C#N)=C/c1c(Oc2cccc(C)c2C)nc2ccccn2c1=O` was -5.1%; that for `CCN(CC)C(=O)/C=C/c1ccc(Cl)cc1` was 3%; that for `O=C1c2cccc3cccc(c23)C(=O)N1O` was 13.1%.
The value for `N#CC1=C2SCN(Cc3ccco3)CN2C(=O)CC1c1cccc(OCc2ccccc2)c1` (stereo not shown) was 66.7%; that for `CCOc1cc(Br)c(C=C2C(=O)NC(=O)NC2=O)cc1OC` was -2.39%.
With `COc1ccc(CCNC(=O)CN2C(=O)c3ccccc3C2=O)cc1`, the “% Inhibition @ 10 uM” value is listed as 1.33%.
